Sa growth inh: S. aureus growth inhibition; S. aureus RN4220 growth, OD600, 20 h, 42 °C; hits give low values; 0.53% of 170,000 active; AID 720641; relative growth, % (test concentration not listed);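 active = relative growth at most 50% at the other temperature and 20+ points below 30 °C, or under 10% at both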
S aureus helic: S. aureus DNA helicase inhibition | purified S. aureus helicase, fluorescence unwinding assay | inhibition, % (no concentration beside the values) | 0.05% of 120,000 active | AID 485395; in the data active = inhibition above about 25%, passing the limit was not always enough;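 also: 0% = mean of negative control wells and 100% = mean of positive control wells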
* marks the source's active call; other numbers are inactive results; / = not tested or not shown; ! = repeats disagree. Rows were chosen to be rich in hits. Some 0.52% of all compounds tested hit in one or more screens of this group.

SMILES	Sa growth inh	S aureus helic
CN(C)c1ccc(/C=C2\SC(=O)NC2=O)cc1	/	-22.0
CCn1cc(C(=O)O)c(=O)c2cc(F)c(N3CCN(C(=S)NC)CC3)cc21	64.3	10.0
c1ccc(-c2nc3ccccn3c2NC2CCCC2)nc1	-0.1*	5.0
O=C(Nc1nnc(-c2ccc3c(c2)CCCC3)o1)C1CCCCC1	/	-17.0
Clc1ccc(C2NCCS2)cc1 (stereo not given)	86.1	8.0
CCCN1C(C(=O)c2ccccc2)=C(OC(=O)c2ccc(C)cc2)c2ccccc2S1(=O)=O	97.3	/
O=C(CSc1nnc(NC(=O)C23CC4CC(CC(C4)C2)C3)s1)Nc1nccs1	100.5	23.0
O=C1Cc2cc(C(=O)CSc3nnc(-c4cccs4)n3CC3CCCO3)ccc2N1 (stereo not given)	109.1	-2.0
CN(C(=S)NC(=O)c1ccccc1)c1ccc(OC(F)(F)F)cc1	71.2	/
CC(=O)NC1c2ccccc2Oc2ccccc21	119.3	16.0
Nn1c(Cc2ccccc2F)nnc1SCc1cc(=O)oc2cc(O)c(O)cc12	139	55*
Fc1ccc(-c2csc(-c3cccs3)n2)cc1	44.9*	/
CC(OC(=O)c1ccc(NC(=O)Cc2ccccc2)cc1)C(=O)c1ccccc1 (stereo not given)	113.6	17.0
Cc1nc(-c2cccs2)cs1	75.8	17.0
Cc1ccc(Nc2nc(CN(C)CCCc3[nH]nc(N)c3C#N)cs2)cc1	-1.1*	-11.0
O=C(Cn1c(=O)oc2ccccc21)NC1CCCc2ccccc21 (stereo not given)	91.1	6.0
NNc1ccc2c(Cl)cc(Cl)c(O)c2n1	4.2*	21.0
C=CCNC(=O)Nc1ccc(F)c(Cl)c1	104.5	25.0
CC(OC(=O)c1ncc(Cl)c(Cl)c1Cl)C(=O)N1CCOCC1 (stereo not given)	80.2	28.0
O=S(=O)(c1cc(O)cc(S(=O)(=O)C(F)(F)F)c1)C(F)(F)F	-0.3*	8.0
N#CSc1cnc(NC2CCCCC2)s1	5.0*	-2.0
CC(C)OC(=O)c1ccc2[nH]c3c(c2c1)CCCC3	33.7*	10.0
COc1ccc(-c2ccnc(SC)n2)cc1	128.9	/
CCS(=O)(=O)c1ncc(Cl)c(C(=O)N(Cc2ccccc2)c2ccc(OC)cc2)n1	5.0*	/
C=CCN1C(=O)C(C(=O)Nc2ccc(C)cc2)C2CC1(C)Oc1ccccc12 (stereo not given)	110.3	-2.0
SMILES	Sa growth inh	S aureus helic
Nc1nc2c(c3c1c(=O)oc1ccccc13)CCCC2	80.5	-2.0
CCn1c2ccccc2c2cc(N=C=S)ccc21	127.5	4.0
CC(C)c1nnc(NC(=O)c2nc(S(=O)(=O)Cc3ccccc3)ncc2Cl)s1	7.3*	/
CC(CNC(=S)Nc1cccc(Cl)c1)CSc1ccc(Cl)cc1 (stereo not given)	-0.4*	4.0
O=C(CSc1nc2ccccc2o1)c1ccc(Cl)cc1	102.3	-9.0
CC1CCCC(C)N1C(=O)c1noc2c1CCc1ccccc1-2 (stereo not given)	107.2	3.0
O=C(COC(=O)C1(c2ccccc2)CC1)Nc1nnc(-c2ccccc2)o1	-0.5*	13.0
O=C(Nc1cccc(F)c1)NC1CCCC1	84.5	6.0
O=S(=O)(Cc1ccc(Cl)cc1)c1nc2ccccc2[nH]1	101.9	8.0
CN(C)c1nc2nonc2nc1Nc1ccc(F)cc1	56.3	37.0
COc1ccc(SCC(=O)O)cc1	118.2	-1.0
CC1CCc2sc(C(=O)OC3CCCCC3=O)cc2C1 (stereo not given)	94.0	-6.0
CCC(C)NC(=O)Cn1ncn2c(cc3sc(C)cc32)c1=O (stereo not given)	116.0	7.0
O=c1c(=NNc2nn[nH]n2)c(=O)c2ccccc12	1.4*	11.0
Cc1nnc(SCC(=O)NC2CCCCCC2)[nH]c1=O	0.2*	12.0
Cc1ccccc1Nc1cc(C)c(C#N)c2nc3ccccc3n12	1.2*	10.0
Nc1nc(SC#CC(F)(F)F)ns1	-0.6*	7.0
COc1cccc(-c2nnc(NC(=O)c3ccc(S(=O)(=O)N(Cc4ccccc4)C(C)C)cc3)o2)c1	0.4*	-3.0
CN(CC1CCCO1)S(=O)(=O)c1ccc(C(=O)Nc2nnc(-c3ccccc3)o2)cc1 (stereo not given)	-0.1*	8.0
N#C/C(=C\c1ccc(Cl)cc1Cl)c1c[nH]c2ccccc12	71.4	/
Cc1cc(C(F)(F)F)nc(NCCc2ccccc2)n1	150.3	10.0
Cc1cccc(N(C)S(=O)(=O)c2c(C(=O)N3CCCCC3)c(C)n(C)c2C)c1	116.2	24.0
CCN(CC)c1ncc2c(=S)[nH]c(=S)[nH]c2n1	94.9	/
CC(NC(=O)Nc1cccc(C(F)(F)F)c1)c1nc2ccccc2[nH]1 (stereo not given)	0.5*	-6.0
CC(C)COc1ccc(C(=O)NN)cc1	102.1	1.0
SMILES	Sa growth inh	S aureus helic
Cc1cc(C(=O)CSc2n[nH]c(=O)n2C2CC2)c(C)n1-c1ccccc1	103.6	-4.0
O=S(=O)(c1ccc(Cl)cc1)C(F)(F)F	96.7	-1.0
COc1ccc(CNC(=O)COC(=O)C2COc3ccccc3O2)cc1 (stereo not given)	82.5	-7.0
CC(=O)Nc1nnc(-c2cccs2)o1	/	-4.0
Cc1sc2nc(SCC(=O)NC3CCCCC3)[nH]c(=O)c2c1C	81.4	4.0
CCOC(=O)c1cnn(-c2ccccc2)c1NC(=O)C(C)(C)C	123.5	5.0
Cc1noc(C)c1COC(=O)c1ccc2c(c1)C(=O)N(Cc1ccccc1)C2=O	75.8	32.0
O=C(Cn1cnc2c(cnn2-c2ccccc2)c1=O)Nc1ccccc1	100.1	13.0
COc1ccc(C(=O)N2CCc3cc(OC)c(OC)cc3C2c2ccccc2)cc1 (stereo not given)	116.3	8.0
Oc1c(C(c2ccncc2)N2CCCC2)ccc2cccnc12 (stereo not given)	66.2	-2.0
CC(=O)Oc1ccccc1C(=O)Nc1ccc(C(N)=O)cc1	103.3	13.0
O=C(c1cc(=O)[nH]c2ccccc12)N1CCN(Cc2ccccc2)CC1	101.2	-2.0
N#C/C(=C\c1ccccc1)c1cccc(Cl)c1	44.3*	/
CCOC(=O)C(C)Oc1cc2oc(=O)c3c(c2cc1Cl)CCC3 (stereo not given)	85.9	-2.0
N#CCCCSc1nc2ccccc2c(=O)n1Cc1ccccc1	99.9	6.0
CN(C)c1ccc(N=Cc2cccn2C)cc1	9.7*	-1.0
CC(C)(C)c1cc(C(c2ccc(O)cc2)N2CCOCC2)cc(C(C)(C)C)c1O (stereo not given)	-1.3*	15.0
CN(C)/C=C/C(=O)c1ccccc1	84.3	10.0
O=C(O)c1ccc(-c2cccc(C(F)(F)F)c2)o1	45.4*	-3.0
COc1ccc(-c2c(C#N)c(=O)n3c(sc4ccccc43)c2C#N)cc1	109.4	7.0
Cc1cc(C)c(OCC(O)Cn2cc(/C=N/O)c3ccccc32)c(C)c1 (stereo not given)	89.9	10.0
CSc1nc2sc(C)cc2c(=O)n1C	99.7	1.0
Cc1ccc(Nc2cc(C)nc(-n3nc(C)cc3C)n2)cc1	0.2*	/
CCON1C(=O)NC(c2cc(F)ccc2C)(C(F)(F)F)C1=O (stereo not given)	120.6	-2.0
Cc1ccc(CNc2ncnc3c2nc2n3CCCCC2)cc1	60.7	1.0
Cc1ccc(O)c(-c2cc(C(F)(F)F)no2)c1	0.2*	6.0
CCCCN1COc2c(cc(Cl)c3cccnc23)C1	1.0*	8.0

Bioassay records from PubChem BioAssay.
